Reference: PubChem BioAssay (NCATS)
Records with an inconclusive call do not appear. A call without a number means that no potency is given here. Calls of active or inactive are those of the source. Unless noted, calls come from the whole dose curve.

How the values were obtained:
[1] = target: ATP-dependent 6-phosphofructokinase (Trypanosoma brucei brucei) (UniProt O15648); assay: qHTS Validation Assay to Find Inhibitors of T. brucei phosphofructokinase (AID 485368; active = well fitted curve in the direction sought with a large enough effect; an effect the other way counts as inactive or inconclusive); settings: T. brucei PFK enzyme assay, qHTS 7-point titration; at 57.5 µM (top of the series)
ATP-dependent 6-phosphofructokinase (Trypanosoma brucei brucei), sequence (O15648 whole entry, looked up): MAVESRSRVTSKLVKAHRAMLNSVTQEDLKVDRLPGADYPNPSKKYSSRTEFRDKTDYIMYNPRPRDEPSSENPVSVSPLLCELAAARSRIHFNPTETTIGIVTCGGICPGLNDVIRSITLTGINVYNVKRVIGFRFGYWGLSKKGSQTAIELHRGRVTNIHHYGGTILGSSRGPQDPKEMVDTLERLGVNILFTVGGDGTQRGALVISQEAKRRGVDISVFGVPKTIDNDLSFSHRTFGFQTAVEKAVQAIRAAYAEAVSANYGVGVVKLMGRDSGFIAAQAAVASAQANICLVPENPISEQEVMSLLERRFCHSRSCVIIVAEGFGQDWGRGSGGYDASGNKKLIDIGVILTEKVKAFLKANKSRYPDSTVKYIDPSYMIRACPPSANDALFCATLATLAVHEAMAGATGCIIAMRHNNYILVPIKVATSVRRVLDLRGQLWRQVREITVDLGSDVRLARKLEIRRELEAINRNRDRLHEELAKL
In short: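 qHTS format, up to 57 uM. PFK 1.25 nM; F6P 0.5 mM; ATP 0.1 mM; 5 mM MgCl2, 0.01% Tween20, 0.1% BSA; 0.1 M TEA pH 8.0; 45 min RT; ADP-Glo readout; no-enzyme control = full inhibition.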

[2] = target: Ubiquitin carboxyl-terminal hydrolase 1 (Homo sapiens) (UniProt O94782); assay: Inhibitors of USP1/UAF1: Pilot qHTS (AID 504865; active = well fitted curve in the direction sought with a large enough effect; an effect the other way counts as inactive or inconclusive;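 note: rhodamine fluorescence freed from ubiquitin-rhodamine substrate followed over time; top concentration of the series differs between compounds; nearly all actives have a fitted effect of over 35% in size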)
Ubiquitin carboxyl-terminal hydrolase 1 (Homo sapiens), sequence (O94782 whole entry, looked up): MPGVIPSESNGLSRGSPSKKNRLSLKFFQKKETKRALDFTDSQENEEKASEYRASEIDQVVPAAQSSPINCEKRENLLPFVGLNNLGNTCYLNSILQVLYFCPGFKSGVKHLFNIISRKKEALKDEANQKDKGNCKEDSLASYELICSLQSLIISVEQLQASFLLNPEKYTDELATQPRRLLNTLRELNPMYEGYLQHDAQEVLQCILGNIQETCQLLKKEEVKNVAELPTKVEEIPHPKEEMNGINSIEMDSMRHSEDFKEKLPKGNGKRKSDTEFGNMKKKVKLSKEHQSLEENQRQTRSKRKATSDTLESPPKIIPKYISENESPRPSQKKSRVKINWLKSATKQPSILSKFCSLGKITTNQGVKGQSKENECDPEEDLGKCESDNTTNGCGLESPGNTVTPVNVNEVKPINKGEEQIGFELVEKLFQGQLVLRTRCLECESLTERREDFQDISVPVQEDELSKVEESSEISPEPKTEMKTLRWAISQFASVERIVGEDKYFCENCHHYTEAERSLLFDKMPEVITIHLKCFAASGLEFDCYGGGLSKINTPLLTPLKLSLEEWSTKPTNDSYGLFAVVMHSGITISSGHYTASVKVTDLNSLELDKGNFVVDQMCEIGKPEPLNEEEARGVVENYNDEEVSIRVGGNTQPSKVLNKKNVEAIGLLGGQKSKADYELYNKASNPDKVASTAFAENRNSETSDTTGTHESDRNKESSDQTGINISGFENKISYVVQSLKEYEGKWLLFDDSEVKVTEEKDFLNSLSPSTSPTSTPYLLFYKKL
In short: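 In 50mM HEPES pH 7.8 containing 0.5mM EDTA, 1mM TCEP, 0.1 mg/ml BSA and 0.01% Tween-20, 1nM USP1/UAF1 is exposed to compound for 15 min, then Ub-Rho (150nM final) is added and fluorescence is read over time.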

[3] = S16 Schwann cell PMP22 intronic element beta-lactamase assay (AID 624044); note: nearly all actives have a fitted effect of over 15% in size
In short: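 Beta-lactamase reporter under a PMP22 intronic regulatory element in stable S16 rat Schwann cells; 24 h compound exposure. 460 nm blue signal normalized between DMSO (0%) and potassium clavulanate, with 535 nm FRET tracking viability; curves classed by r2 and response.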

[4] = HTS Assay for Allosteric Antagonists of the Human D2 Dopamine Receptor: Hit Validation in HTRF (AID 624455; active = well fitted curve in the direction sought with a large enough effect; an effect the other way counts as inactive or inconclusive;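 note: stable D1 dopamine receptor cell line scored for blocking the D1 response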)
In short: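 Validation of hits used D1 receptor stably expressed in cells with HTRF detection of response inhibition; origin screen measured calcium flux following EC80 dopamine in a force-coupled, inducible Hek293 Trex D2 cell line.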

[5] = target: Arylsulfatase A (Homo sapiens) (UniProt P15289); assay: qHTS screen for enhancers of Arylsulfatase A (ASA1): LOPAC Validation Assay (AID 720538; active = well fitted curve in the direction sought with a large enough effect; an effect the other way counts as inactive or inconclusive)
Arylsulfatase A (Homo sapiens), sequence (P15289 whole entry, looked up): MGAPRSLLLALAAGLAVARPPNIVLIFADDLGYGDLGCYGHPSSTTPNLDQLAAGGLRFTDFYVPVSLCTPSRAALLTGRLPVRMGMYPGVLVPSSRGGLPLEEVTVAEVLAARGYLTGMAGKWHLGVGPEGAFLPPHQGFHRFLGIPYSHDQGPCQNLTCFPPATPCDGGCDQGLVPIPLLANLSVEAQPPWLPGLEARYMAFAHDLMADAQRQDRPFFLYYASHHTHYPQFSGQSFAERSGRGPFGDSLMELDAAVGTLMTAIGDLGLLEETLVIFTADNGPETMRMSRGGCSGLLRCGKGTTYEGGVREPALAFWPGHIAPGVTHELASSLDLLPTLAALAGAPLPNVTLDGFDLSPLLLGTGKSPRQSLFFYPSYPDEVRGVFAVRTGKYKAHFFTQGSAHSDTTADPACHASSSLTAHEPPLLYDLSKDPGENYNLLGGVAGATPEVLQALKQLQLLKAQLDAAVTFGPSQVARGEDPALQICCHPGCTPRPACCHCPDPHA
In short: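 MLD patient fibroblasts (SV40, ASA-I179S), 1536-well; adhere 6 hrs; cpd 48h, 37 degree C, 5% CO2; pNCS 0.5mM final in lysis buffer, 14h RT; stop 1N NaOH final; fluor. Ex525/Em598.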

[6] = target: Bile acid receptor (Homo sapiens) (UniProt Q96RI1); assay: qHTS assay for small molecule agonists of farnesoid X receptor signaling (AID 588527); settings: HEK293T FXR-UAS-bla, beta-lactamase ratio, 16 h; activation: stronger effect = higher value
Bile acid receptor (Homo sapiens), sequence (Q96RI1 whole entry, looked up): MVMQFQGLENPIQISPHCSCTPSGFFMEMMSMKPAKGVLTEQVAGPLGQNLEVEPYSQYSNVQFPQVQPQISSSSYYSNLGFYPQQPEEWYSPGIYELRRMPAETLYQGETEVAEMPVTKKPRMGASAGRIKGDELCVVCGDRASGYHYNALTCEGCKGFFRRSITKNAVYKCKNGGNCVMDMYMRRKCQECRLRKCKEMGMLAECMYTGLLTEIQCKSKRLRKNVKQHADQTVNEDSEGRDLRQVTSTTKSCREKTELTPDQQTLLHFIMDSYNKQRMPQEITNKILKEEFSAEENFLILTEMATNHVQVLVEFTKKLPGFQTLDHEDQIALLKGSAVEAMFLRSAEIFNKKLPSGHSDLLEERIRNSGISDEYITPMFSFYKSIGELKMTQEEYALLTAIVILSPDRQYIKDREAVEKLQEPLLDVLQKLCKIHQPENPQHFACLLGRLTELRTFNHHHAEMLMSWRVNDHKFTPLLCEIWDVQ
In short: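 Read-out: beta-lactamase reporter fluorescence with CCF4 substrate in GeneBLAzer FXR-UAS-bla HEK293T cells, after 16 h compound exposure at 37 C. Response scaled between DMSO basal (0%) and chenodeoxycholic acid at 100 uM (100%).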

[7] = target: Peroxisome proliferator-activated receptor delta (Homo sapiens) (UniProt Q03181); assay: qHTS assay for small molecule agonists of peroxisome proliferator-activated receptor delta signaling (AID 588534)
Peroxisome proliferator-activated receptor delta (Homo sapiens), sequence (Q03181 whole entry, looked up): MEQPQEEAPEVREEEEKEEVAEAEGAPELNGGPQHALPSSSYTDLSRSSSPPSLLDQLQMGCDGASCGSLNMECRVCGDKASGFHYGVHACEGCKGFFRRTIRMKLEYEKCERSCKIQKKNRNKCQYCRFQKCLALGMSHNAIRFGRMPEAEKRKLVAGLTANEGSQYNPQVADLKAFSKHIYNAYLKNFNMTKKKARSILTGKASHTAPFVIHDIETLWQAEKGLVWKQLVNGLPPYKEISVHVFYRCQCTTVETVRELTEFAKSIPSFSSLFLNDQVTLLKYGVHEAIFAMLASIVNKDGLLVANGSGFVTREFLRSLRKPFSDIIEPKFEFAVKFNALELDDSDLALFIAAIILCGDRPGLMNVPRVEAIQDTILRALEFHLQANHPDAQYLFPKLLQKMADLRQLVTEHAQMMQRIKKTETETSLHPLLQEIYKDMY
In short: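 EC50 and efficacy values derive from Hill fits of a concentration series in a beta-lactamase reporter cell assay. Exposure is 18 hrs at 37 C, with CCF4 fluorescence as the readout.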

[8] = target: Nuclear receptor subfamily 1 group I member 3 (Homo sapiens) (UniProt Q14994); assay: Primary qHTS for antagonist of constitutive androstane receptor (CAR) against the NCATS DSHEA and TCM libraries (AID 1794836; active = well fitted curve in the direction sought with a large enough effect; an effect the other way counts as inactive or inconclusive;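 note: HepG2 cells stably expressing hCAR with CYP2B6 luciferase reporter stimulated by CITCO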)
Nuclear receptor subfamily 1 group I member 3 (Homo sapiens), sequence (Q14994 whole entry, looked up): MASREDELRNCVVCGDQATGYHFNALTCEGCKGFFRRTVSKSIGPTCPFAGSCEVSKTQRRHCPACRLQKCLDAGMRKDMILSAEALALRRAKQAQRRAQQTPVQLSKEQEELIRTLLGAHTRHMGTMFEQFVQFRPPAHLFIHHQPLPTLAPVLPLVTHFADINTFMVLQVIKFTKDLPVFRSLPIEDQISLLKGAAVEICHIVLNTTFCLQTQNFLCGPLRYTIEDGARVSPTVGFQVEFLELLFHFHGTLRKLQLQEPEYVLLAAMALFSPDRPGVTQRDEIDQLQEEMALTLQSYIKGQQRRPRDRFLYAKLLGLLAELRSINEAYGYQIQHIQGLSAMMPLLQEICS
In short: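 Antagonist mode: CAR reporter luminescence (ONE-Glo) in HepG2-CYP2B6-hCAR cells stimulated with 48 uM CITCO (final) over 24 h at 37 C, compounds titrated; viability read first by CellTiter-Fluor fluorescence.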

[9] = qHTS for Inhibitors of the Functional Ribonucleoprotein Complex (vRNP) of Lassa (LASV) Arenavirus: LASV Primary Screen - GLuc reporter signal (AID 1347082; calls by dose curve; tested in HEK293 reporter line; note: nearly all actives have a fitted effect of over 60% in size; note: potency is the fitted concentration of half-maximal effect)
[10] = Cytotoxicity counterscreen for inhibitors of SARS-CoV-2 cell entry (AID 1645845); note: nearly all actives have a fitted effect of over 50% in size
In short: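 ATP-content luminescence (ATPLite 1step, 15 min RT) read after 48 h compound exposure of Expi293F cells stably expressing human ACE2; normalized to cells-only wells and media-only wells.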

[11] = Primary qHTS to identify inhibitors of SARS-CoV-2 cell entry (AID 1645846); settings: activity change, negative = inhibition: at 57.1 µM (top of the series) unless noted; note: nearly all actives have a fitted effect of over 45% in size
In short: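 Inhibition of spike-mediated entry was scored in human ACE2-transfected Expi293F cells. Particles were MLV-pseudotyped with Wuhan-Hu-1 S carrying a 19-aa C-terminal deletion; signal was luciferase after two days, scaled between spike PP and fusion-protein-free PP.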

CRL-7250 = normal cell line; assay: qHTS assay to identify novel small-molecules to repurpose for Merkel cell carcinoma treatment (AID 1296009; active = well fitted curve in the direction sought with a large enough effect; an effect the other way counts as inactive or inconclusive; note: nearly all actives have a fitted effect of over 60% in size); settings: MCC and control cell lines, CellTiter-Glo viability, 72 h; series mostly up to 92 µM
In short: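 Cell viability measured by CellTiter-Glo following 72 hr compound treatment at 37 degree celsius, with NPC and MIPE libraries tested in 8- and 11-point concentration series.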

[12] = target: Nucleoprotein (Lymphocytic choriomeningitis virus (strain Armstrong)) (UniProt P09992); assay: qHTS for Inhibitors of the Functional Ribonucleoprotein Complex (vRNP) of Lymphocytic Choriomeningitis Arenaviruses (LCMV): LCMV Primary Screen - GLuc reporter signal (AID 1347086); note: nearly all actives have a fitted effect of over 70% in size
Nucleoprotein (Lymphocytic choriomeningitis virus (strain Armstrong)), sequence (P09992 whole entry, looked up): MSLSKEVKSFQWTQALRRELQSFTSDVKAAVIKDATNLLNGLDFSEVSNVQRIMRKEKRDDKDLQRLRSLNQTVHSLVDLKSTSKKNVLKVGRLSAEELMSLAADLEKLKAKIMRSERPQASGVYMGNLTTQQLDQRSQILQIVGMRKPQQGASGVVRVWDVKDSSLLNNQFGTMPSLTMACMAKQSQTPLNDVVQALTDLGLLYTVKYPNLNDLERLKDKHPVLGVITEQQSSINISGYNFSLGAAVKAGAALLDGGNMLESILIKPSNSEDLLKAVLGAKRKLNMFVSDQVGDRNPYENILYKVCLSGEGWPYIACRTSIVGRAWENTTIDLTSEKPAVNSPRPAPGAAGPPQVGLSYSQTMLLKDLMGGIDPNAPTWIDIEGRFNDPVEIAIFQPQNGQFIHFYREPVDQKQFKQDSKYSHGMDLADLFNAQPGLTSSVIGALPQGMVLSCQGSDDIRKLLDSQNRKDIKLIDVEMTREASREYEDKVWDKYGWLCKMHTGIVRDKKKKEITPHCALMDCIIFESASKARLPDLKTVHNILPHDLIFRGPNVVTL

[13] = qHTS for Inhibitors of the Functional Ribonucleoprotein Complex (vRNP) of Lassa (LASV) Arenavirus: Viability assay - alamar blue signal for LASV Primary Screen (AID 1347083; calls by dose curve; tested in HEK293 reporter line; note: nearly all actives have a fitted effect of over 80% in size; note: potency is the fitted concentration of half-maximal effect)

SMILES: COc1cc2c(cc1OC)C1CC(=O)C(CC(C)C)CN1CC2 (stereo not drawn)
- outcome [1]: inactive
- Potency [2]: inactive
- Potency [3]: inactive
- outcome [4]: inactive
- Potency [5]: inactive

SMILES: Cc1cc(O)c2c(c1)C(=O)c1cccc(O)c1C2=O
- activation [6]: -2.98% (inactive)
- Potency [7]: inactive

SMILES: O=C(/C=C/C=C/c1ccc2c(c1)OCO2)N1CCCCC1
- Potency [7]: inactive

SMILES: COc1cc(O)c2c(c1)C(=O)c1cc(C)cc(O)c1C2=O
- Potency [8]: inactive

SMILES: CNC(=O)c1ccc(N2C(=S)N(c3cnc(C#N)c(C(F)(F)F)c3)C(=O)C23CCC3)cc1F
- Potency [9]: 21.7 µM (active)
- Potency [10]: inactive
- activity change, negative = inhibition [11]: -16.7%
- Potency (CRL-7250): inactive

SMILES: CS(=O)(=O)c1ccc(-c2cnc(N)c(C(=O)Nc3ccccc3)n2)cc1
- Potency [9]: inactive
- Potency [12]: inactive
- Potency [10]: inactive
- activity change, negative = inhibition [11]: -1.17%
- Potency (CRL-7250): inactive

SMILES: O=c1c(O)c(-c2ccc(O)cc2)oc2cc(O)cc(O)c12
- Potency [9]: inactive
- Potency [13]: inactive
- Potency [12]: inactive
- Potency [10]: inactive
- Potency [11]: inactive
- Potency (CRL-7250): inactive

SMILES: C[C@@H]1[C@H](C)CC[C@]2(C(=O)O)CC[C@]3(C)C(=CC[C@@H]4[C@@]5(C)CC[C@H](O)C(C)(C)[C@H]5CC[C@]43C)[C@@H]12
- Potency [9]: inactive
- Potency [13]: 35.2 µM (active)
- Potency [12]: inactive
- Potency (CRL-7250): inactive
